# About 83,000 compounds went through this panel and 20% of them were active in at least one assay; those are over-represented in the sample as a whole.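 Cell lines were cultured in 96-well plates, exposed to a single compound concentration, and assessed for percent growth 48 hours later.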 Values without a mark were called inactive. Active and inactive are the calls of the source. How the source made its calls: active means growth percent below 10; inactive means the rest.
# Test system: HCT-116 colon
# Assay: NCI-60 one-dose screen, 48 h (100 = growth as untreated, 0 = no growth, -100 = all killed)
# Conditions: 10 µM unless noted
row,SMILES,growth
1,N#CC1C(C#N)C(C(=O)c2ccc(Br)cc2)N2c3ccccc3C=CC12 (stereo not drawn),68.5%
2,CC(Sc1nc2sc3c(c2c(=O)n1-c1ccc(Cl)cc1)CCCC3)C(=O)Nc1nc(-c2ccc(Br)cc2)cs1 (stereo not drawn),93.4%
3,COc1cc2c(cc1OC)C(=O)/C(=C/c1cc(C)c(O)c(C)c1)S2,23.1%
4,O=C1/C=C/[C@@H](O)[C@@H]2C[C@@H](O)C[C@H]2/C=C/CCC[C@H](CCc2cccc3ccccc23)O1,-63.9% (active)
5,COc1ccc(C/C(=C(\C)c2ccc(OCCN3CCCC3)cc2)c2ccc(OCCN3CCCC3)cc2)cc1,24.9%
6,CC1=CCC(OC(=O)C(C)(O)CCC(O)(C(=O)OC2(C)C=CC(O)(C(C)C)CC2)C(C)C)(C(C)C)CC1 (stereo not drawn),101%
7,CC(C)c1ccc(Nc2ccc3c(OCCCN4CCN(C)CC4)cccc3n2)cc1,18.6%
8,CCCOc1ccc(/C=N/Nc2cc(C)nc3ccc(Cl)cc23)cc1,-74.8% (active)
9,CC(Oc1ccc(C(=O)O)cc1C(F)(F)F)c1ccc(Oc2ccccc2)cn1 (stereo not drawn),103%
10,COc1ccc(NC(=O)c2cc(NCc3cc(O)ccc3O)ccc2O)cc1,96.9%
11,ClC1=C(Br)C(Br)(Br)C(=C(Br)Br)C1(Br)Br,79.9%
12,COc1cccc(-c2nc3occn3c2-c2ccnc(NCCCNS(=O)(=O)c3ccc(C(F)(F)F)cc3)n2)c1,83.9%
13,Cn1nc(CC#N)c2c(=N)n(N)cnc21,119%
14,N#C/C(=C\c1ccc(C(F)(F)F)cc1)c1cc2ccccc2[nH]1,94.9%
15,CCCCCCCCOc1ccc(/C=N/Nc2cc(C)nc3ccc(Br)cc23)cc1,6.51% (active)
16,CC(=O)N1N=C(c2ccc(-n3ccc(C(F)(F)F)n3)c(F)c2)CC1c1ccc[nH]1 (stereo not drawn),103%
17,COc1cc(-c2csc(NC(=O)c3cc(F)cc(C(F)(F)F)c3)n2)cc(OC)c1OC,16.5%
18,COc1cc(/C=C/C(=O)c2nc3cc(F)ccc3nc2C)cc(OC)c1OC,44.5%
19,N#Cc1cc(-c2nc3ccccc3s2)c(=O)n(NS(=O)(=O)c2ccccc2)c1N,109%
20,CC(C)N1C(=O)S/C(=C2/SC(=O)N(C(C)C)C2=O)C1=O,105%
21,O=C(/C=C/c1ccc[nH]1)c1ccc(-n2ccc(C(F)(F)F)n2)c(F)c1,85.6%
22,Nc1c(C(=O)Nc2cccc3cnccc23)sc2nc3c(cc12)C(=O)CCC3,86%
23,COc1ccc(Cc2cnc(NC(=O)c3ccc4c(c3)OCCO4)s2)cc1,7.75% (active)
24,Cc1ccc(NC(=O)c2cc(-c3nc4ccccc4s3)c(=O)n(NS(=O)(=O)c3ccc(Cl)cc3)c2N)cc1,95.6%
25,COc1cc(-c2n/c(=C\c3c(O)[nH]c4ccc(Cl)cc34)cc3c2=Nc2ccccc2-3)ccc1F,-45.8% (active)

# Test system: HCC-2998 colon
# Assay: as above
# Conditions: 10 µM unless noted
row,SMILES,growth
1,Brc1ccc2[nH]cc(-c3cncn3CCc3ccccc3)c2c1,72.5%
2,CN(CCN(C)c1ccc(C(=N)N)cc1)c1ccc(C(=N)N)cc1,97%
3,Nc1ccccc1NC(=O)c1ccc(-n2nc(-c3ccccc3)c3ccccc32)cc1,104%
4,CC(C)(C)c1cc(/C=N/NC(=O)c2ccccc2NC(=O)c2cccs2)c(O)c(C(C)(C)C)c1,30.9%
5,CCCCCCCCO/N=C\c1c2c(O)c3c(O)c(C)c4c(c3c1O)C(=O)C(C)(O/C=C\C(OC)C(C)C(OC(C)=O)C(C)C(O)C(C)C(O)C(C)/C=C\C=C(\C)C(=O)N2)O4 (stereo not drawn),14.7%
6,O=C1CC(=O)OC(c2ccc([N+](=O)[O-])cc2)O1,7.55% (active)
7,CN1CCN(c2ccc(NC3=C(Cl)C(=O)c4ncccc4C3=O)cc2C(F)(F)F)CC1,105%
8,O=C(c1nc2ccccc2[nH]1)C1C(c2ccc(Br)cc2)C2CC3CCCC[C@H]3N2[C@@]12C(=O)Nc1cc(Cl)ccc12 (stereo partly drawn),39.7%
9,N=C(N)c1ccc(OCCCCCCCCCCOc2ccc(C(=N)N)cc2)cc1,-94.9% (active)
10,CNC(=O)c1cc(Cn2nc(C)c(NC(=O)Nc3ccc(Cl)c(C(F)(F)F)c3)c2C)ccn1,105%
11,O=S(=O)(Nc1ccc(-n2cnc3cc(-c4ccc(O)cc4)ccc32)cc1)c1ccccc1,115%
12,O=C(N/N=C/c1ccc(Oc2ccccc2)cc1)c1cnn2c1NC(c1ccccc1)C2 (stereo not drawn),71.8%
13,COc1cc(/C(C)=C(\c2ccc(Cl)cc2)c2ccc(OCCN3CCCC3)cc2)ccc1F,57.4%
14,N#CC1C(C#N)C(C(=O)c2ccc(Br)cc2)N2c3ccccc3C=CC12 (stereo not drawn),50.7%
15,CC(Sc1nc2sc3c(c2c(=O)n1-c1ccc(Cl)cc1)CCCC3)C(=O)Nc1nc(-c2ccc(Br)cc2)cs1 (stereo not drawn),101%
16,COc1cc2c(cc1OC)C(=O)/C(=C/c1cc(C)c(O)c(C)c1)S2,60.4%
17,O=C1/C=C/[C@@H](O)[C@@H]2C[C@@H](O)C[C@H]2/C=C/CCC[C@H](CCc2cccc3ccccc23)O1,3.84% (active)
18,COc1ccc(C/C(=C(\C)c2ccc(OCCN3CCCC3)cc2)c2ccc(OCCN3CCCC3)cc2)cc1,68.9%
19,CC1=CCC(OC(=O)C(C)(O)CCC(O)(C(=O)OC2(C)C=CC(O)(C(C)C)CC2)C(C)C)(C(C)C)CC1 (stereo not drawn),112%

row,SMILES,growth
1,CC(C)c1ccc(Nc2ccc3c(OCCCN4CCN(C)CC4)cccc3n2)cc1,64.7%
2,CCCOc1ccc(/C=N/Nc2cc(C)nc3ccc(Cl)cc23)cc1,-39.9% (active)
3,CC(Oc1ccc(C(=O)O)cc1C(F)(F)F)c1ccc(Oc2ccccc2)cn1 (stereo not drawn),108%
4,COc1ccc(NC(=O)c2cc(NCc3cc(O)ccc3O)ccc2O)cc1,107%
5,ClC1=C(Br)C(Br)(Br)C(=C(Br)Br)C1(Br)Br,115%
6,COc1cccc(-c2nc3occn3c2-c2ccnc(NCCCNS(=O)(=O)c3ccc(C(F)(F)F)cc3)n2)c1,124%
7,Cn1nc(CC#N)c2c(=N)n(N)cnc21,120%
8,N#C/C(=C\c1ccc(C(F)(F)F)cc1)c1cc2ccccc2[nH]1,116%
9,CCCCCCCCOc1ccc(/C=N/Nc2cc(C)nc3ccc(Br)cc23)cc1,89.8%
10,CC(=O)N1N=C(c2ccc(-n3ccc(C(F)(F)F)n3)c(F)c2)CC1c1ccc[nH]1 (stereo not drawn),111%
11,COc1cc(-c2csc(NC(=O)c3cc(F)cc(C(F)(F)F)c3)n2)cc(OC)c1OC,72.2%
12,COc1cc(/C=C/C(=O)c2nc3cc(F)ccc3nc2C)cc(OC)c1OC,-4.35% (active)
13,N#Cc1cc(-c2nc3ccccc3s2)c(=O)n(NS(=O)(=O)c2ccccc2)c1N,116%
14,CC(C)N1C(=O)S/C(=C2/SC(=O)N(C(C)C)C2=O)C1=O,104%
15,O=C(/C=C/c1ccc[nH]1)c1ccc(-n2ccc(C(F)(F)F)n2)c(F)c1,94.2%
16,Nc1c(C(=O)Nc2cccc3cnccc23)sc2nc3c(cc12)C(=O)CCC3,97.4%
17,COc1ccc(Cc2cnc(NC(=O)c3ccc4c(c3)OCCO4)s2)cc1,18.8%
18,Cc1ccc(NC(=O)c2cc(-c3nc4ccccc4s3)c(=O)n(NS(=O)(=O)c3ccc(Cl)cc3)c2N)cc1,118%
19,COc1cc(-c2n/c(=C\c3c(O)[nH]c4ccc(Cl)cc34)cc3c2=Nc2ccccc2-3)ccc1F,71.6%

# Source: PubChem BioAssay (NCI)
